Reference: PubChem BioAssay
The source made the active and inactive calls.

How the values were obtained:
[1] = tested on: Plasmodium falciparum Sir2 (PF13_0152, Sir2A); assay: pfSir2 binders on small-molecule microarrays, primary screen, biochemical, small-molecule microarray, 635 nm fluorescence (AID 1098); conditions: small-molecule microarray binding, fluorescence 635 nm; higher = more signal;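 also: score merges spot fluorescence intensity with its signal-to-noise ratio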
[2] = small-molecule microarray binders of probe aDKK1, primary screen, biochemical, biotinylated probe, 635/667 nm fluorescence (AID 1099); conditions: higher = more signal;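 also: score merges 667nm spot fluorescence with signal to noise across triplicate slides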
[3] = small-molecule microarray binders of probe aCHRDL2, primary screen, biochemical, biotinylated probe, 635/667 nm fluorescence (AID 1100); conditions: higher = more signal
[4] = splicing luciferase reporter signal modulators, primary screen, spliceosome inhibition project, cell-based, HEK293, splice +/- reporter (AID 1101); conditions: luminescence, 24 h, higher = more signal, called active from +8 up or from −8 down;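 also: HEK293 cells carrying a splicing-competent luciferase reporter gene; test concentration not given here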
[5] = molecular target: Fibroblast growth factor 10 (Homo sapiens) (UniProt O15520); assay: FGF10 binders on small-molecule microarrays, primary screen, biochemical, small-molecule microarray, 635 nm fluorescence (AID 1102); conditions: FGF10 binding, fluorescence 635 nm, higher = more signal
[6] = tested on: glycogen synthase kinase-3 (GSK3A per assay name; protocol says GSK3B); assay: GSK3 binders on small-molecule microarrays, primary screen, biochemical, small-molecule microarray, 635 nm fluorescence, GSK3A (AID 1103); conditions: small-molecule microarray binding, fluorescence 635 nm; higher = more signal; also: the record names both GSK3A and GSK3B
[7] = molecular target: Epidermal growth factor receptor (Homo sapiens) (UniProt P00533); assay: EGFR binders on small-molecule microarrays, primary screen, biochemical, small-molecule microarray, 635 nm fluorescence (AID 1104); conditions: EGFR binding, higher = more signal;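 also: score merges 667 nm emission intensity with spot signal to noise over triplicate slides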
[8] = molecular target: Follistatin-related protein 3 (Homo sapiens) (UniProt O95633); assay: FSTL3 binders on small-molecule microarrays, primary screen, biochemical, small-molecule microarray, 635 nm fluorescence (AID 1105); conditions: FSTL3 binding, higher = more signal;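 also: score merges emission near 667 nm and signal to noise per printed spot across three slides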
[9] = molecular target: Dickkopf-related protein 1 (Homo sapiens) (UniProt O94907); assay: DKK1 binders on small-molecule microarrays, primary screen, biochemical, small-molecule microarray, 635 nm fluorescence scan (AID 1106); conditions: DKK1 binding, higher = more signal;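 also: score merges emission near 667 nm with signal to noise over three replicate slides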
[10] = tested on: Inhibin beta A chain (activin A); assay: INHBA (activin A) binders on microarrays, primary screen, biochemical, small-molecule microarray, 635 nm fluorescence scan (AID 1107); conditions: small-molecule microarray binding, higher = more signal;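 also: mouse activin A protein probed at 4.33 µg/mL on printed slides; score merges bound-protein fluorescence near 667 nm with spot signal-to-noise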
[11] = tested on: Human papillomavirus type 1a protein E7 (residues 44-93); assay: HPV1a E7 fragment binders on microarrays, primary screen, biochemical, small-molecule microarray, residues 44-93, 635 nm fluorescence (AID 1108); conditions: small-molecule microarray binding, fluorescence 635 nm; higher = more signal;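 also: E7 fragment applied at 1 µg/mL in TBST for 1 h at 4 C; score combines spot fluorescence with its signal to noise ratio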
[12] = modulators of HCV replicon luciferase signal, primary screen, HCV replication inhibitor project, Huh7 cells, luciferase reporter (AID 1109); conditions: 48 h, higher = more signal;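 also: huh7 hepatoma cells harbouring a luciferase neomycin HCV replicon reporter; luciferase luminescence as measure of HCV replicon replication; test concentration not given here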
[13] = molecular target: Left-right determination factor 2 (Homo sapiens) (UniProt O00292); assay: LEFTY2 binders on small-molecule microarrays, primary screen, biochemical, small-molecule microarray, 635 nm fluorescence scan (AID 1110); conditions: LEFTY2 binding, higher = more signal
[14] = molecular target: Calmodulin-1 (Homo sapiens) (UniProt P0DP23); assay: CALM1 binders on microarrays, EGTA buffer, profiling panel, biochemical, small-molecule microarray, Cy5-labelled CALM1 (AID 1111); conditions: Cy5-CALM1 binding fluorescence, higher = more signal;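 also: labelled calmodulin applied in Tris saline Tween buffer holding calcium plus EGTA and DTT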
[15] = molecular target: Calmodulin-1 (Homo sapiens) (UniProt P0DP23); assay: calcium-bound CALM1 binders on microarrays, profiling panel, artefact control for SMM control-protein annotation, biochemical, small-molecule microarray, Cy5-labelled CALM1, plus calcium (AID 1112); conditions: Cy5-CALM1 binding fluorescence, higher = more signal;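 also: score merges spot fluorescence with signal to noise from triplicate slides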
[16] = small-molecule microarray binders of probe aWnt5a, primary screen, biochemical, biotinylated probe, 635/667 nm fluorescence (AID 1113); conditions: higher = more signal;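 also: score merges 667 nm fluorescence intensity with signal-to-noise per printed feature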
[17] = small-molecule microarray binders of probe aShh, primary screen, biochemical, biotinylated probe, 635/667 nm fluorescence (AID 1114); conditions: higher = more signal;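 also: probe is biotin-labelled aShh protein from a stem cell growth factor screen; measures binding of labelled protein to compounds printed on the slide; score merges feature fluorescence at 667 nm with signal-to-noise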
[18] = small-molecule microarray binders of probe aNog, primary screen, biochemical, biotinylated probe, 635/667 nm fluorescence (AID 1115); conditions: higher = more signal;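 also: probe is biotinylated aNog protein used at 0.15 µg/mL for 1 h at 4 C; z-score combines 667 nm fluorescence of each spot with its signal to noise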
[19] = molecular target: Torsin-1A-interacting protein 1 (Homo sapiens) (UniProt Q5JTV8); assay: LAP1 binders from COS7 cell lysate, primary screen, small-molecule microarray, 635/667 nm fluorescence (AID 1116); conditions: COS7-hLAP1 lysate binding, 635 nm fluorescence, higher = more signal
[20] = molecular target: Alpha-bungarotoxin (Bungarus multicinctus) (UniProt P60615); assay: alpha-bungarotoxin binders on microarray, profiling panel, artefact control for SMM control protein annotation, biochemical, small-molecule microarray, Alexa647 label, 635/667 nm fluorescence (AID 1117); conditions: alpha-BTX-A647 binding fluorescence, higher = more signal
Chain of Alpha-bungarotoxin (Bungarus multicinctus) (P60615 whole entry, looked up): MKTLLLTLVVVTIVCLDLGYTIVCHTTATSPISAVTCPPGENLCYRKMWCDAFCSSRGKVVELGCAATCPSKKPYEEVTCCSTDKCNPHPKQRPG

Chain of Dickkopf-related protein 1 (Homo sapiens) (O94907 whole entry, looked up): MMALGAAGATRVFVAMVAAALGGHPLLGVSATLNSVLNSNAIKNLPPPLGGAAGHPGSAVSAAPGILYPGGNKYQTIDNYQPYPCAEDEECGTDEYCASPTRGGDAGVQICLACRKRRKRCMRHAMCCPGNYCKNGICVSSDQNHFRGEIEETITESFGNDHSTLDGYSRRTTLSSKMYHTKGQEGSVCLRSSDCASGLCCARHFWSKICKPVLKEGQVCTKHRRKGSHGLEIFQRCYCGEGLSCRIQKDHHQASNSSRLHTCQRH
Chain of Left-right determination factor 2 (Homo sapiens) (O00292 whole entry, looked up): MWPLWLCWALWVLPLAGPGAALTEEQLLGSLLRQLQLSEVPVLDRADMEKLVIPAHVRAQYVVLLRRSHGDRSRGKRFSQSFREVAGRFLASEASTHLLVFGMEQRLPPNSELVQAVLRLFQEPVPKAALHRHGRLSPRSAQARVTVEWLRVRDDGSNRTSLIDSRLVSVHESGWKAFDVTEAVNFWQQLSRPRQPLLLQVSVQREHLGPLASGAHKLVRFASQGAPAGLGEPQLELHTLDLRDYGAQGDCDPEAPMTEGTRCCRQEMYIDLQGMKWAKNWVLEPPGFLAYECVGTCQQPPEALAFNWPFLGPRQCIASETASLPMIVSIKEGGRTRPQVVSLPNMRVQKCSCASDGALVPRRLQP
Chain of Epidermal growth factor receptor (Homo sapiens) (P00533 whole entry, looked up): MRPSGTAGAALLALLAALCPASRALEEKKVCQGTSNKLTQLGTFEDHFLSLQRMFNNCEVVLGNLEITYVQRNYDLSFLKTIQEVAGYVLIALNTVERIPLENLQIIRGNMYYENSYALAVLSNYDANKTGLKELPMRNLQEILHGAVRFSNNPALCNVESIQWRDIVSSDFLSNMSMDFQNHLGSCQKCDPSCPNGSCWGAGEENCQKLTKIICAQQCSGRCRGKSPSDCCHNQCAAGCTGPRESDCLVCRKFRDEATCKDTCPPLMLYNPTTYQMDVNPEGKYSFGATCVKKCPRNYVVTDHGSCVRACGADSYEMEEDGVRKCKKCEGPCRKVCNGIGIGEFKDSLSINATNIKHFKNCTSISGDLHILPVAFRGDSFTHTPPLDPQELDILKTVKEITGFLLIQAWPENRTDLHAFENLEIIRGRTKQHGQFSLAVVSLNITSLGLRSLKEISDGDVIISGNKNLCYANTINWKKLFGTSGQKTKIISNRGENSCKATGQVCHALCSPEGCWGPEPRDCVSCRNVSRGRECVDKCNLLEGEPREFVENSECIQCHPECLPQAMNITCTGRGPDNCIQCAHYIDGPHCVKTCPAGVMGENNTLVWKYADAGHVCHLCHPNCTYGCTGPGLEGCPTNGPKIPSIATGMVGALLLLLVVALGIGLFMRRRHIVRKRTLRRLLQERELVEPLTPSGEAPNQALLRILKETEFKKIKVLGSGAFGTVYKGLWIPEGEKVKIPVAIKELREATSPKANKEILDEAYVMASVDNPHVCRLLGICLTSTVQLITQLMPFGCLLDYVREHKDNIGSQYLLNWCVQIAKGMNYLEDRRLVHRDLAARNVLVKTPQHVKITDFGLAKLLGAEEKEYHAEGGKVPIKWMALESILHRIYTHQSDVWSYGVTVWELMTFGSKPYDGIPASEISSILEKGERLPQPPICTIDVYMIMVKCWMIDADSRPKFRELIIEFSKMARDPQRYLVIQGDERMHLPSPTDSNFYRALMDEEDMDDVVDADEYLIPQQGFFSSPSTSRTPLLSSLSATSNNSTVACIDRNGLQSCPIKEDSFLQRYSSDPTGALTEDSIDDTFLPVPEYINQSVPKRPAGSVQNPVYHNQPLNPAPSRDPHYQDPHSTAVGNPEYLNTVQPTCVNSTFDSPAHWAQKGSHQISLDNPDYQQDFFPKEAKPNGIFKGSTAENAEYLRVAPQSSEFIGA
Chain of Fibroblast growth factor 10 (Homo sapiens) (O15520 whole entry, looked up): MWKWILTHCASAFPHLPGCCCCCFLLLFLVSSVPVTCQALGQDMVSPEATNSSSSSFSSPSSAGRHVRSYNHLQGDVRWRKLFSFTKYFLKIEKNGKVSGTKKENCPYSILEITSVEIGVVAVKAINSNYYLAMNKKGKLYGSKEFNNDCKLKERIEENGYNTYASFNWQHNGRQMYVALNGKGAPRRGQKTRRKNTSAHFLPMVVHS
Chain of Follistatin-related protein 3 (Homo sapiens) (O95633 whole entry, looked up): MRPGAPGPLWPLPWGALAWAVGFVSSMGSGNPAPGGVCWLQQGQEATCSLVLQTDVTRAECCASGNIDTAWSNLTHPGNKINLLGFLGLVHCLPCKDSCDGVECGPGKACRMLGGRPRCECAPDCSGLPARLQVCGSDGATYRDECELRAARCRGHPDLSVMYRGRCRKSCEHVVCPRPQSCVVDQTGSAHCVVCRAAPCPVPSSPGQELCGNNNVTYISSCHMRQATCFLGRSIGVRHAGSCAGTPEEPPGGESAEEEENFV
Chain of Torsin-1A-interacting protein 1 (Homo sapiens) (Q5JTV8 whole entry, looked up): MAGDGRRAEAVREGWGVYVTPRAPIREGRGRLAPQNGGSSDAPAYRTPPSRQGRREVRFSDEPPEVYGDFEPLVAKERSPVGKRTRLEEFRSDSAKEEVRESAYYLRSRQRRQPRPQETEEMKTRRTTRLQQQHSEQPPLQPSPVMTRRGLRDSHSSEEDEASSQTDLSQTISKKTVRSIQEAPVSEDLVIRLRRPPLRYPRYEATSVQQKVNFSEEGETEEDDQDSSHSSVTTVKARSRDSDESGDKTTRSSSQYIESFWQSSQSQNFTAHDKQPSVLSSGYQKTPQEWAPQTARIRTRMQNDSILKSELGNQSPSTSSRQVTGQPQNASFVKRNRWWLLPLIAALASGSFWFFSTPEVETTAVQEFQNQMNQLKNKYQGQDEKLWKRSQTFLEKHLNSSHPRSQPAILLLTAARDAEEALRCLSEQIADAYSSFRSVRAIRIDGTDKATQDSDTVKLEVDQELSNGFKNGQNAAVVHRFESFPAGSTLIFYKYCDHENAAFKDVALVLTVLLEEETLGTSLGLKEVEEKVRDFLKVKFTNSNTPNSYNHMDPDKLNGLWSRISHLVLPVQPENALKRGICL

| SMILES | composite z-score [1] | composite z-score [2] | composite z-score [3] | z-score [4] | composite z-score [5] | composite z-score [6] | composite z-score [7] | composite z-score [8] | composite z-score [9] | composite z-score [10] | composite z-score [11] | z-score [12] | composite z-score [13] | composite z-score [14] | composite z-score [15] | composite z-score [16] | composite z-score [17] | composite z-score [18] | composite z-score [19] | composite z-score [20] |
| --- | --- | --- | --- | --- | --- | --- | --- | --- | --- | --- | --- | --- | --- | --- | --- | --- | --- | --- | --- | --- |
| CC(C)C(CO)N1C(=O)[C@@H]2[C@H]3C(=O)OCC=C[C@H]3OC23C=CCN(Cc2ccccc2)C(=O)[C@@H]13 (stereo not given in full) | -0.734 | -0.26 | 0.0297 | -0.346 (inactive) | -0.367 | -0.882 | -1.12 | -0.718 | -0.149 | 0.859 | -1.25 | -0.498 | -0.275 | -0.886 | -0.783 | -0.256 | 0.0141 | 0.0342 | -0.207 | -1.44 |
| C=CCNC(=O)[C@@H]1[C@H]2C(=O)O[C@H](c3ccccc3)[C@H](c3ccccc3)N2[C@H](c2ccc(O)cc2)[C@@]12C(=O)N(C(=O)OCCOC)c1ccc(C#Cc3ccc(OC)cc3)cc12 | 1.12 | 0.51 | -0.382 | -1.16 (inactive) | 0.793 | 1.3 | 0.541 | 0.62 | 1.12 | -0.071 | 1.13 | -1.77 | 0.638 | 1.75 | 0.185 | -0.0368 | -0.0011 | 0.315 | 1.13 | 0.579 |
| O=C1O[C@H](c2ccccc2)[C@H](c2ccccc2)N2[C@H]1[C@@H](C(=O)Nc1nc3ccccc3s1)[C@]1(C(=O)Nc3ccc(C#CCCO)cc31)[C@H]2c1ccccc1OCCO | 1.35 | 0.676 | 0.784 | -0.0121 (inactive) | 0.545 | 1.31 | 0.289 | 0.892 | 0.328 | 0.793 | 0.793 | -1.79 | 0.537 | 1.74 | 0.439 | 0.0849 | 0.355 | 1.3 | 1.26 | 1.97 |
| COC(=O)C1=CC(CCCO)=CC(C2CC2)N(Cc2cc3c(cc2Br)OCO3)C=C1C(=O)OC (stereo not given) | 1.57 | 1.03 | 1.14 | -0.575 (inactive) | 0.0344 | 0.194 | -0.482 | 0.0154 | 0.47 | 0.945 | 1.36 | -0.164 | -0.998 | 2.27 | 0.67 | -0.0269 | 0.0141 | 0.842 | 3.07 | 1.97 |
| C=C(COC)C(=O)CC[C@H](OC(=O)c1ccccc1-c1ccccc1C(=O)O)c1ccccc1OCCO | 1.52 | -0.227 | -0.053 | -0.51 (inactive) | 0.595 | 0.264 | -0.124 | 0.159 | 0.307 | 1.1 | -0.15 | -1.46 | 0.273 | 0.209 | -0.749 | -0.118 | 0.267 | 0.0707 | 0.423 | 0.737 |
| C=C(CCCC)/C(=C/C[C@H](OC(=O)c1ccncc1)c1ccc(CO)o1)c1cnc2ccccc2c1 | 1.14 | 0.248 | -0.0775 | -0.964 (inactive) | 1.09 | 1.19 | 0.474 | 1.46 | 0.823 | 1.46 | 0.229 | -1.89 | 0.429 | 0.697 | 0.244 | -0.0236 | 0.0898 | 0.995 | 0.731 | 1.8 |
